# From patent publication US20060069055, “Delivery of polynucleotides” (published 2006)
# Target: NF-kB p50/p50 homodimer (Homo sapiens, UniProt P19838 P19838:1-433)
# Assay: EMSA
# Conditions: protein: extract; tags: nuclear extract of LPS-stimulated THP-1 cells; chain copies: 2 stated; dsDNA, one strand shown
# From the text: The EMSA assay was employed to characterize oligonucleotide decoys for the NF-κB transcription factor. […] Using the above modified oligonucleotides to compete for binding for the above-mentioned NF-κB family members, it was possible to compare the binding affinity of these oligonucleotides against the high affinity radiolabeled probe and each other. This assay has also enabled the design of a decoy which selectively binds particular members of the NF-κB family. By using increasing concentrations of various oligonucleotides, it was observed that, by deleting or changing targeted residues in the binding site, it was possible to specifically decrease the binding of the decoy molecule to p50/p50 homodimers, while retaining the affinity for p65/p50 and cRel/p50 heterodimers.
# The NF-κB gel shift assays (EMSA) were performed as follows. A double-stranded oligonucleotide containing a consensus NF-κB binding site (5′ […].GGC 3′) (SEQ ID NO: 26) was end-labeled with γ³²P-ATP using T4 Polynucleotide Kinase (Promega). One microgram of a nuclear extract prepared from LPS stimulated THP-1 cells (human monocyte cell line) was incubated with 35 fmol of radiolabeled probe in the presence or absence of competing unlabeled NF-κB double-stranded oligonucleotides (dsODN) or scrambled dsODN. The incubations were carried out at room temperature for 30 minutes in a 20 μl reaction volume composed of 10 mM Tris-HCl pH 8, 100 mM KCL, 5mM MgC12, 2mM DTT, 10% Glycerol, 0.1% NP-40, 0.025% BSA and 1 μg Poly-dIdC. The reactions were loaded onto a 6% polyacrylamide gel, subjected to electrophoresis and dried. The dried gels were imaged and quantitated using a Typhoon 8600 Phosphorlmager (Amersham) and ImageQuant software. The identity of the NF-κB proteins contained in complexes bound to the radiolabeled oligonucleotide probe were identified by pre-incubating the reactions for 5 minutes with individual antibodies specific for each member of the NF-κB family prior to the addition of the radiolabeled probe.
# Chain of NF-kB p50/p50 homodimer (P19838 1-433, one chain of several): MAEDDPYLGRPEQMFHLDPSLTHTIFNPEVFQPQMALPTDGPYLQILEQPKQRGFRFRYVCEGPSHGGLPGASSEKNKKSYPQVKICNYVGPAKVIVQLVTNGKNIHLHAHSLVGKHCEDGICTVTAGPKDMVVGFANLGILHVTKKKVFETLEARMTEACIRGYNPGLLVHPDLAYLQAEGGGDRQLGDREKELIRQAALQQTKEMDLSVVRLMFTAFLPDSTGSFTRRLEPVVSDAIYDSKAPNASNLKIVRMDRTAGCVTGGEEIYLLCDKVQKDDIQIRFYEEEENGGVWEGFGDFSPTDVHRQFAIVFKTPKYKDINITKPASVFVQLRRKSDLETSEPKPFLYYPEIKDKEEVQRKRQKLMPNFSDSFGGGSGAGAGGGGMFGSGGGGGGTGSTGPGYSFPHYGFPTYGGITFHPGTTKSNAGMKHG
row,Sequence,IC50 [fold molar excess]
1,TCGGACTTTCCCTC,62.5
2,AGTTGAGGATTTCCAGGC,82
3,AGTTGAGGGATTTCCAGGC,69
4,TCGGACTTTCCTC,97
5,AGTTGAGGATTTCCCAGGC,84
6,TTGAGGACTTTCCAGGCTC,85
